In the library only some 9.3% were active in any assay of this set; here they are far more common.
FLuc counter = firefly luciferase modulation, counter-screen for miR-21 project. P08659. purified FLuc, Km substrates, luminescence inhibition. Potency, µM (highest dose often 57.5 µM), for inactives: at the top dose activity change, negative = inhibition, usual class: inhibitors. 6.9% of 360,000 active. AID 588342;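 note: plate controls were vehicle for no effect and reference inhibitor for full effect; nearly all actives have a fitted effect of over 55% in size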
Target sequence (P08659 whole entry, looked up): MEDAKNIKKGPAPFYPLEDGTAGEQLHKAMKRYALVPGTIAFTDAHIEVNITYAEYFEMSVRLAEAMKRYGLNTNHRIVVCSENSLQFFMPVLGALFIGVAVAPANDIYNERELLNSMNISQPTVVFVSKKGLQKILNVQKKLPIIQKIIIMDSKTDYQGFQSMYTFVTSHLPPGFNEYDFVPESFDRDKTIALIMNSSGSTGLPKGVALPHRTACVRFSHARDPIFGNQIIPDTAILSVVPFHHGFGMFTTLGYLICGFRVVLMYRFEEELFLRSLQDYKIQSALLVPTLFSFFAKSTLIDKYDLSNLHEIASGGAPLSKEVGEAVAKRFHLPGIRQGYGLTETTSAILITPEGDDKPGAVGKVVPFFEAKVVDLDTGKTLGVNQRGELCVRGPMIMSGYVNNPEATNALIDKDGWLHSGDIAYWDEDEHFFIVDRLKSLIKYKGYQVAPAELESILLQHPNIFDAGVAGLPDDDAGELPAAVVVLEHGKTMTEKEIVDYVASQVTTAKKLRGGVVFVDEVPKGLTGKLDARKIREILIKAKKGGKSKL
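Biochemical qHTS of compounds, final roughly 60 µM downward over six points, against 10 nM purified firefly luciferase using Km concentrations of substrates (10 uM D-luciferin, 10 uM ATP) in Tris acetate pH 7.5 buffer; luminescence output.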
NPC1 prom act = NPC1 promoter activation | Huh7 NPC1 promoter luciferase reporter, 24 h | Potency, µM (titrated, usually from 9.22 µM), for inactives: top-dose activation, actives largely listed as activators | 2.4% of 320,000 active; note: % of control where 0% means no effect; nearly all actives have a fitted effect of over 60% in size
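Cells: Huh7 expressing luciferase under the NPC1 promoter, 1500/well. Seeded 2 h, compound added, incubated 24 h at 37 °C. Luciferase reagent, 10 min ambient, then luminescence.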
SMN2 splice enh = increases expression of the SMN2 splice variant. AID 1458. 2.8% of 210,000 active. Potency, µM (titrated, usually from 46.1 µM), for the others: at the top dose activity change, positive = activation, hits mostly activators. HEK293 SMN2-luciferase splicing reporter, luminescence, 30-36 h; note: % of control where 0% means no effect; nearly all actives have a fitted effect of over 55% in size
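HEK293 cells carry an SMN2 minigene-luciferase reporter in which exon 7 inclusion puts luciferase in frame. Cells were seeded at 2000 cells/well, attached for 10-12 hours, then exposed to compounds for 30-36 hours at 37C before ONE-Glo luminescence.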
ELG1 DNA repair = ELG1-dependent DNA repair inhibition; HEK293T ELG1-luciferase reporter, luminescence, 16 h; DNA damage induced by 5-fluorouridine; Potency, µM (highest dose often 46.1 µM), inactives show at the highest dose activity change, negative = inhibition, most hits filed as inhibitors; 2.3% of 330,000 active; AID 504467; note: % is set by controls: 0 for no effect and ±100 for the full control effect; nearly all actives have a fitted effect of over 55% in size
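Step one: seed 2,000 cells per well. Step two: pin-transfer compound or DMSO alongside 5-fluorouridine. Step three: incubate 16 hr, 37 °C, 5% CO2. Step four: add ONE-Glo, wait 30 min, read luminescence.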
ELG1 genotox = induces genotoxicity in HEK293T cells with luciferase-tagged ELG1; HEK293T ELG1-luciferase reporter, luminescence, 16 h; Potency, µM (doses to about 46 µM), without a hit: top-dose activity change, positive = activation, most hits filed as activators; 1.3% of 330,000 active; note: % of control where 0% means no effect; nearly all actives have a fitted effect of over 60% in size
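After overnight (16 hr) compound treatment at 37 °C, ELG1-luciferase HEK293T cells were lysed with ONE-Glo; luminescence quantified 30 min later at room temperature.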
Rab9 prom act = Rab9 promoter activation; Huh7 Rab9 promoter-luciferase reporter, luminescence, 24 h; Potency, µM (doses to about 9.22 µM), inactives show top-dose activation, negative = inhibition, usual class: activators; 2.8% of 320,000 active; AID 485297; note: % of control where 0% means no effect; nearly all actives have a fitted effect of over 60% in size
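Luminescence from Amplite-detected luciferase (10 minutes, ambient) reports Rab9 promoter activation. Before that, stable Rab9-luciferase Huh7 cells (1500/well, reduced-serum OP-MEM I plus 10% FBS) were exposed to compound for 24 hours at 37C.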
Starred values were filed as active, the others as inactive; ? = inconclusive; / = no result given. Calls come from the whole dose curve; as a rule, active = well fitted curve in the direction sought with a large enough effect; inconclusive = small, poorly fitted or top-dose-only effect, or another doubt; inactive = no such curve, though single readings can be large; an effect the other way counts as inactive or inconclusive. Potency is the fitted concentration of half-maximal effect.

SMILES	FLuc counter	NPC1 prom act	SMN2 splice enh	ELG1 DNA repair	ELG1 genotox	Rab9 prom act
Cc1cc2nc3s/c(=C/c4ccc(-c5ccccc5C(=O)O)o4)c(=O)n3c2cc1C	4.8µM*	15%	/	2%	5%	11%
COc1ccccc1CNC(=O)CN1CCN(c2ccc(C(C)=O)cc2)CC1	0%	0%	/	-1%	0%	0%
CSc1nc(NCc2ccco2)c2sc3nc(C(C)C)c4c(c3c2n1)CC(C)(C)OC4	0%	-1%	-20%	?	0%	-1%
CC(C)S(=O)(=O)c1csc(C(=O)Nc2ccc(F)cc2)c1N	6µM*	0.56µM*	/	?	2.9µM*	0.56µM*
C(=N\N1CCN(c2ccccn2)CC1)/c1ccccn1	17µM*	22%	/	?	?	?
O=C(NCC(c1ccco1)N1CCOCC1)c1ccc(F)cc1 (centres undefined)	4%	1%	/	27%	3%	-6%
CCN(CC)c1ccc(/C=N/NC(=O)OC)c(O)c1	11µM*	20%	-12%	?	16%	28%
COc1ccccc1CNC(=O)CN1c2cccc3cccc(c23)S1(=O)=O	24µM*	1%	/	-9%	-1%	-7%
O=c1[nH]cnc2c1cnn2Cc1ccccc1Cl	-1%	-1%	/	9%	0%	5%
Oc1[nH]c2ccccc2c1N=Nc1c(F)c(F)c(Cl)c(F)c1F	-3%	24%	/	24%	4%	?
Cc1ccc(N2C(N)=C(C#N)C(c3cccs3)C3=C2CC(C)(C)CC3=O)cc1 (centres undefined)	-2%	-6%	0%	?	-2%	-5%
CCOc1ccc(C(=S)NC2CCCCC2)cc1	12µM*	3.2µM*	3%	?	14%	?
Cc1noc2nc(-c3cccs3)cc(-c3nnc4n3CCCCC4)c12	2%	4%	-11%	14%	-6%	4%
CCCc1cc(=O)oc2cc(O[C@@H]3O[C@H](CO)[C@@H](O)[C@H](O)[C@H]3O)ccc12	2%	0%	/	-18%	-8%	-1%
Cc1cc(=O)oc2ccc(OCc3ccccc3)cc12	-17%	13%	/	?	4%	-9%
O=C(O)c1ccccc1C(=O)Nc1ccc(-c2csc(-c3ccccc3)n2)cc1	17µM*	5%	72%	?	?	20%
Cc1nn(-c2ccccn2)c2c1C(c1c(F)cccc1Cl)C1=C(N2)c2ccccc2C1=O (centres undefined)	0%	-6%	0%	15µM*	-13%	-1%
O=C1C2=C(Nc3ccccc3SC2c2ccco2)c2ccccc21 (centres undefined)	?	12%	-2%	21%	14%	13%
COc1ccc(NC(=O)c2n[nH]c(=O)c3ccccc23)cc1S(=O)(=O)N1CCCCC1	-1%	-4%	-41%	23µM*	-1%	-8%
O=C(NCc1cccs1)Nc1ccc2c(c1)OCO2	17µM*	?	14µM*	?	?	3.5µM*
NC(=O)c1c(NC(=O)c2cccs2)sc2c1CCCCCC2	4.8µM*	?	?	?	6%	3.2µM*
Cc1nnc(SCC(=O)N2CCN(c3cccc(Cl)c3)CC2)n1C1CC1	3%	-2%	/	?	-7%	-14%
NC(=O)CSc1nnc(-c2ccc3c(c2)OCO3)o1	15µM*	2.8µM*	13µM*	?	?	2.5µM*
CCOc1cccc(-c2cc(-c3n[nH]c(=S)n3CC)c3ccccc3n2)c1	12µM*	8%	-16%	-12%	-10%	-6%
CCN1CCN(CCCNC(=O)c2cc3c(=O)oc4ccc(C)cc4c3s2)CC1	-2%	-16%	/	?	1%	-2%
SMILES	FLuc counter	NPC1 prom act	SMN2 splice enh	ELG1 DNA repair	ELG1 genotox	Rab9 prom act
c1ccc2[nH]c(N3CCOCC3)nc2c1	2%	7%	3%	20%	3%	7%
O=C(O)c1nc(-c2ccccc2)n(-c2ccccc2)n1	0%	0%	?	?	1%	-3%
COc1ccccc1C(=O)OCc1cc(=O)n2nc(C(C)C)sc2n1	-16%	/	/	/	/	/
COc1ccc(C2C(C(=O)N3CCN(c4ccccc4)CC3)c3ccccc3C(=O)N2C)cc1 (centres undefined)	0%	-7%	-13%	21µM*	-9%	1%
CN(C)/C=N/c1c(C#N)cnn1-c1ncnc2sc(-c3ccccc3)cc12	-1%	12%	/	18µM*	-20%	-3%
Cc1c(N2C(=O)c3ccccc3C2=O)c(=O)n(-c2ccccc2)n1C	-3%	9%	-5%	15%	3%	-7%
Cc1ccc(NC(=O)Cn2c(=O)n(Cc3ccco3)c(=O)c3ccc(C(=O)NC4CCCC4)cc32)c(C)c1	-1%	/	-14%	/	/	/
Cc1c(Cl)cccc1-n1nc(C)c2c(C)cc(=O)n(CC(=O)NCc3ccccc3)c21	0%	/	/	/	/	/
O=C(Nc1ccsc1C(=O)O)c1cccc(C(F)(F)F)c1	9.5µM*	3.2µM*	/	?	16µM*	?
COc1ccc(N2CCN(C(=O)NCc3noc4ccccc34)CC2)cc1	2%	/	/	/	/	/
O=C(NCCCN1CCCC1=O)[C@H](CSCc1ccccc1)N1Cc2ccccc2C1=O	1%	-1%	/	3%	2%	-3%
Cc1ccc(NC(=O)CSc2nnc(COc3ccc(C#N)cc3)n2-c2ccccc2)cc1C	-2%	-1%	-40%	23µM*	-13%	5%
Nc1nc(N)c(N=Nc2ccc(C(=O)O)cc2)c(N)n1	-17%	-2%	/	-7%	0%	16%
CCCOc1ncnc2c1sc1nc3c(cc12)COC(C)(C)C3	?	30%	/	?	?	?
Cc1c(NC(=O)c2ccc(N3CCCC3)c([N+](=O)[O-])c2)cccc1-c1nc2ccccc2s1	2.7µM*	1%	-37%	?	-5%	17%
CS/C(N)=N/N=C/c1cc(Br)cc(Br)c1O	27µM*	-1%	/	1%	3%	2%
CC(=O)c1ccc(OCc2cc(C(=O)NC(C)CCn3cccn3)no2)cc1 (centres undefined)	15µM*	2.8µM*	/	?	18µM*	4µM*
CN(C)c1ccc(C(=O)/C=C/c2ccc(Br)cc2)cc1	1.7µM*	25%	7%	?	13%	27%
C[C@H](CO)N1C[C@H](C)[C@@H](CN(C)Cc2ccncc2)Oc2c(NS(=O)(=O)c3cccs3)cccc2C1=O	/	/	/	12%	0%	/
CCc1cccc(NC(=S)Nc2ccc(CN3CCOCC3)cc2)c1	-7%	0%	-33%	5%	-7%	7%
Cc1ccccc1OCC(=O)O/N=C(\N)Cc1cccs1	12µM*	13%	-24%	?	-2%	1%
COc1ccccc1-c1cc(C(=O)NCCc2ccccc2)no1	9.5µM*	?	25µM*	?	13µM*	3.5µM*
CCS/C(N)=N/N=C/c1cc(C)ccc1O	0.95µM*	1.6µM*	11µM*	?	1.2µM*	?

High-throughput results from PubChem BioAssay.
